# Data published in PubChem BioAssay AID1645886 (National Center for Advancing Translational Sciences (NCATS), 2021).
# Values joined by “and” are separate entries in the source; they are usually repeats but may differ in a detail not shown here. Equal entries are not always repeated. The whole screen tested about 16,000 compounds, of which about 260 (1.6%) were called active. About 14% were inconclusive and are not listed. Calls follow the shape of the dose curve; as a rule, active = well fitted inhibition curve with a large enough effect; inconclusive = small, poorly fitted or top-dose-only effect; inactive = no such curve, though single readings can be large or run the other way. Only a selection was taken, and actives are over-represented in it overall. Where a structure was tested more than once in an assay, its records may differ in their call. *1 amine or outer side, *2 acyl side, *3 side chain or, on linkers, in order; H or OH if unused. Where a SMILES comes first, the peptide text is derived from it. Bridges are numbered along the chain shown (N, C = ends). [ ]: non-standard residue; d: D form. The star is where a group is joined. X12 = NC1=N[C@@H]([C@H](N[*:1])C(=O)[*:2])C[C@H](O)N1; ΔAla(Z-3-ureido) = NC(=O)N/C=C(\N)C(=O)O; β3hOrn = NCCC[C@H](N)CC(=O)*; Dap = NC[C@H](N)C(=O)O
# Target: Rap guanine nucleotide exchange factor 4 (Homo sapiens) (UniProt Q8WZA2)
# Assay: Validation qHTS for antagonist of cAMP-regulated guanine nucleotide exchange factor 4 (EPAC2); also: nearly all actives have a fitted effect of over 40% in size
# Details: EPAC2 Rap1B BODIPY-GDP exchange, fluorescence; series mostly up to 112 µM; activity, negative = inhibition: at the top concentration
# Text: Principle Investigator: Xiaodong Cheng Ph.D. The University of Texas Medical Branch, […], TX MLPCN Grant: NS066510 In multi-cellular eukaryotic organisms, the effects of cAMP are transduced by two ubiquitously-expressed intracellular cAMP receptors, the classic protein kinase A/cAMP-dependent protein kinase (PKA/cAPK) and the more recently discovered exchange protein directly activated by cAMP/cAMP-regulated guanine nucleotide exchange factor (EPAC/cAMP-GEF). Both PKA and EPAC are ubiquitously expressed in all tissues, and an increase in intracellular cAMP levels will lead to the activation of both PKA and EPAC. Therefore, careful dissections of the individual role and relative contribution of EPAC and PKA within the overall cAMP signaling in various model systems are critical for further elucidating the mechanism of cAMP signaling. To date no EPAC-specific antagonists and agonist, as well as isoform-specific agonists have been reported, and developing EPAC-specific pharmacological probes to determine the physiological functions that EPAC play in the overall cAMP-mediated signaling remains a major challenge within the research field. Furthermore, identified regulators of EPAC may lead to new mechanism-based therapeutic strategies specifically targeting the EPAC / cAMP-signaling components as EPAC has been implicated to play important roles in major human pathological conditions such as diabetes, heart disease, and cancer. This qHTS will be used to screen the Molecular Libraries Small Molecule Repository (MLSMR) as a concentration-titration series using the NCGC unique quantitative screening (qHTS) platform to find activators for EPAC1. In addition, this assay will also be used as a counterscreen for the EPAC2 qHTS. This fluorescent based assay is developed and validated for EPAC1 that measures exchange using EPAC effector Rap1 complex with BODIPY-GDP, a GDP analog with a tethered fluorophores. Activators are identified by monitoring the change in fluorescence signal as the exchanged free BODIPY-GDP has a reduced fluorescence compared to Rap1-bound BODIPY-GDP. Increase in signal (activation) is the desired outcome for the EPAC1 agonist while no activity in this assay is desired for the EPAC2 agonist counterscreen. Reference: [1] de Rooij, J., Zwartkruis, F. J., Verheijen, M. H., Cool, R. H., Nijman, S. M., Wittinghofer, A., and Bos, J.L. (1998) Nature 396, 474-477.
# Briefly, three uL of reagents (100 nM EPAC2, 250 nM RAP1B-BODIPY-GDP, 50 uM GDP) were dispensed into a 1536-well Greiner black solid-bottom medium binding assay plate. Controls and test compounds (23 nL) were transferred to the plate via a Kalypsys pin tool equipped with a 1536-pin array. The plates were centrifuged at 1,000 rpm for 15 seconds followed by 5 minute incubation at room temperature. The assay plates were read at 5 minute intervals for 30 minutes in the ViewLux plate reader using 480nm excitation and 540nm emission filters. The results were normalized to the agonist positive control of 6.5 mM cAMP.
# Potency is read from the fitted curve at half-maximal effect.
# Rap guanine nucleotide exchange factor 4 (Homo sapiens), sequence (Q8WZA2 whole entry, looked up): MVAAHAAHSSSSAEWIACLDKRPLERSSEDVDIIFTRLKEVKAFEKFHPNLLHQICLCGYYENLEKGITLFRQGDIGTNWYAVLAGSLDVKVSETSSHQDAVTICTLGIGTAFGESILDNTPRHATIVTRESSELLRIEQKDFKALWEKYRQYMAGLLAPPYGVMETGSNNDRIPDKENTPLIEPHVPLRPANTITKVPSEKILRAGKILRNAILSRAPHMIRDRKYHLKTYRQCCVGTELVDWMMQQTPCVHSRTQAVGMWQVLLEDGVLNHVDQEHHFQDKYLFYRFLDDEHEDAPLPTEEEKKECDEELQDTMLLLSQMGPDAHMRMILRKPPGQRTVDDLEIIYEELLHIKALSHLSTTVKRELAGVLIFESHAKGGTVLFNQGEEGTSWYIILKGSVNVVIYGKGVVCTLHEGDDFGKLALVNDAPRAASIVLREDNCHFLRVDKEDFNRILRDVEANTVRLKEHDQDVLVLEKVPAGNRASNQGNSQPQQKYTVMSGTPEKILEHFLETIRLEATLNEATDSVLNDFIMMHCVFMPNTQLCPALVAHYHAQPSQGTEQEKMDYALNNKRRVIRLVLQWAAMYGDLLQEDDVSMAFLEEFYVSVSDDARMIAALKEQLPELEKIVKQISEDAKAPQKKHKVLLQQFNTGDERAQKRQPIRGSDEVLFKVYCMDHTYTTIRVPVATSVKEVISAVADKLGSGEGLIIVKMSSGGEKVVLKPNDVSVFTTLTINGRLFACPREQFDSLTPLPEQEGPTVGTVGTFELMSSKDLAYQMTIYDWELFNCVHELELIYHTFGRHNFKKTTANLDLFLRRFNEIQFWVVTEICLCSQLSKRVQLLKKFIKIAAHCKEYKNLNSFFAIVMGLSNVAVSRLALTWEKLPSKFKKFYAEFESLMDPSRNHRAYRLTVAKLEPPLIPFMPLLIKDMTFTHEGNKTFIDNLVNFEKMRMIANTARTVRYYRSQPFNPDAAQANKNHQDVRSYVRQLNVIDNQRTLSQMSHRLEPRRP
SMILES,"activity, negative = inhibition",Potency
Cc1nc2cnc(N3CCNCC3)nc2n(CCc2ccccc2)c1=O,-20.3% (inactive),–
CC(C)=CCN1CCC2(CCc3ccccc32)CC1,4.49% (inactive),–
N#C/C(=C\c1ccc(O)c(O)c1)C(=O)NCc1ccccc1,-21.8% (inactive),–
CC(=O)O[C@]1(C(C)=O)CC[C@H]2[C@@H]3CCC4=CC(=O)CC[C@]4(C)[C@@]3(F)[C@@H](O)C[C@@]21C,-8.39% (inactive),–
CCCCC/C=C\C/C=C\CCCCCCCCCC(=O)O,-26.6% [at 11.4 µM] (inactive),–
COc1ccc(NC(=O)N2CC3(CCN(C(C)=O)CC3)C2)cc1,-19.7% (inactive),–
CC1O[C@@H](Oc2c(-c3ccc(O)c(O)c3)oc3cc(O)cc(O)c3c2=O)C(O)C(O)C1O (some centres not stated),-13% (inactive),–
Cc1c(S(=O)(=O)O)oc2c1C(=O)C(=O)c1c-2ccc2c1CCCC2(C)C,–,44.7 µM (active)
CC1(C)S[C@@H]2[C@H](NC(=O)COc3ccccc3)C(=O)N2C1C(=O)OCc1ccccc1 (some centres not stated),-12% (inactive),–
CC(C)NC(=O)N1CC[C@@]2(CCCN(C(=O)c3ccco3)C2)C1,-26.8% (inactive),–
CC[N+](C)(CC)CCC[n+]1c(-c2ccccc2)c2cc(N)ccc2c2ccc(N)cc21,–,50.1 µM (active)
CC(O)[C@@H](N)C(=O)O (some centres not stated),12.4% (inactive),–
Cc1noc(C)c1-c1cc(NCc2cccnc2)ncn1,-28.3% (inactive),–
O=c1c(CCc2ccccc2)nc2cnc(N3CCNCC3)nc2n1Cc1cccs1,-10.5% (inactive),–
CC1(C)OC2CC3C4CCC5=CC(=O)CCC5(C)C4(F)C(O)CC3(C)[C@]2(C(=O)CCl)O1 (some centres not stated),-11.2% (inactive),–
O=C(c1cccc(F)c1)N1CCC2(CCCN(Cc3ccncc3)C2)CC1,-16.9% (inactive),–
CS(=O)(=O)N1CCC2(CC1)CN(Cc1cc(C(F)(F)F)cc(C(F)(F)F)c1)C2,-30.3% (inactive),–
C/C=C(\C)C(=O)O[C@H]1CC(C)=C2C(=O)C=C(C)C2[C@@H]2OC(=O)[C@@](C)(OC(=O)C=C(C)C)C21 (some centres not stated),-15.4% (inactive),–
CC(=O)NC(=O)c1ccccc1O,23.4% (inactive),–
CC(=O)/C(C)=N\O,-20.3% (inactive),–
CCC1(C2CCN(Cc3cccnc3)CC2)NC(=O)N(CC2COc3ccccc3O2)C1=O (configuration not stated),-20.3% (inactive),–

SMILES,"activity, negative = inhibition",Potency
Cc1ccc(-c2ccnc(-n3ncc(C(=O)N(C)Cc4cccc5ncccc45)c3C3CC3)n2)o1,5.35% (inactive),–
c1ccc(CN2CCN(Cc3ccc4c(c3)CN(Cc3c[nH]c5ccccc35)CCO4)CC2)nc1,1.14% (inactive),–
COc1ncc2nc(-c3ccc(Cl)cc3)c(=O)n(-c3ccccc3)c2n1,-19.4% (inactive),–
COCCn1c(=O)c(-c2ccccc2)nc2cnc(N3CCOCC3)nc21,-0.915% (inactive),–
CN1CCN(c2ncc3nc(-c4ccc(Cl)cc4)c(=O)n(-c4ccccc4)c3n2)CC1,-24.2% (inactive),–
C/C=C(/C)C(=O)OC1Cc2c(ccc3ccc(=O)oc23)OC1(C)C (configuration not stated),-12.9% (inactive),–
CNc1ncnc2ccc(-c3cccc(NS(C)(=O)=O)c3)cc12,-7.28% (inactive),–
COc1ccccc1CNc1ncnc2ccc(-c3c(C)noc3C)cc12,-16% (inactive),–
O=C(c1cn(CC2CCCN(Cc3cc4ccccc4s3)C2)nn1)N1CCCC1 (configuration not stated),-18.8% (inactive),–
NNc1nnc(NN)c2ccccc12,18.8% (inactive),–
O=C1CCN(Cc2ccc([N+](=O)[O-])cc2)CCN1[C@H](CO)Cc1ccccc1,-7.03% (inactive),–
O=C1CCN(Cc2ccc(-c3ccccc3)cc2)CCN1Cc1ccccn1,-9.29% (inactive),–
COc1ccccc1-c1ccc(C(=O)N(C)C(C)c2ccon2)c(N2CCN(c3ccccc3F)CC2)n1 (configuration not stated),-16.9% (inactive),–
CN1C(=O)CN2CCc3ccccc3C2c2cc(Cl)ccc21 (configuration not stated),-22.8% (inactive),–
CCCCCCc1ccc(O)cc1O,–,39.8 µM (active)
CCNc1ncc2ncc(=O)n(CCc3ccccc3)c2n1,-6.79% (inactive),–
COc1ccc(-n2c(=O)c(-c3cn(C)c4ccccc34)nc3cnc(OC)nc32)cc1,-21.3% (inactive),–
CC1C(O)CC2C(C(=O)O)=CO[C@@H](O[C@H]3OC(CO)C(O)C(O)C3O)C21 (some centres not stated),-1.93% (inactive),–
COc1ccccc1C(=O)N[C@@H]1c2ccccc2C2(CCN(C(=O)c3csnn3)CC2)[C@H]1OC,-9.95% (inactive),–
O=c1ccn([C@@H]2O[C@H](COP(=O)(O)OP(=O)(O)OP(=O)(O)O)[C@@H](O)[C@H]2O)c(=O)[nH]1,1.65% (inactive),–
COc1ccc(CC(N)C(=O)NC2C(O)[C@H](n3cnc4c(N(C)C)ncnc43)O[C@@H]2CO)cc1 (some centres not stated),-11.5% (inactive),–

SMILES,"activity, negative = inhibition",Potency
Cc1ccc(-c2nn(CC(C)(C)C)c3ncnc(N)c23)cc1,-16.1% (inactive),–
O=C1c2c(O)cccc2[C@@H]([C@@H]2O[C@H](CO)[C@@H](O)[C@H](O)[C@H]2O)c2cc(CO)cc(O)c21,-22.2% (inactive),–
O=C1CCNCCN1[C@H](CO)Cc1ccccc1,-7.85% (inactive),–
O=C(c1cccc(Cn2cccn2)c1)N1CCOc2c(cc(-c3csc4ccccc34)cc2OC2CCOC2)C1 (configuration not stated),-25.5% (inactive),–
Cc1cccc(CNc2cc(-c3ccccc3Cl)ncn2)c1,-25.8% (inactive),–
Cc1nnc(C(=O)NC(C)(C)c2nc(C(=O)NCc3ccc(F)cc3)c(O)c(=O)n2C)o1,13.2% (inactive),–
CC(=O)O[C@]1(C(C)=O)CC[C@H]2[C@@H]3C=C(C)C4=CC(=O)CC[C@]4(C)[C@H]3CC[C@@]21C,-0.525% [at 56.6 µM] (inactive),–
Cc1nc2cnc(N3CCN(C)CC3)nc2n(C[C@H]2CCCO2)c1=O,-7.61% (inactive),–
COc1ccccc1-c1ccnc(-n2ncc(C(=O)NCCCN3CCOCC3)c2C)n1,-2.97% (inactive),–
COC(=O)N1CCC2(CCCN(c3ccncc3)C2)CC1,1.24% (inactive),–
CN1CCC(=O)N([C@H](CO)Cc2ccccc2)CC1,1.88% (inactive),–
CC(C)c1cc(C(=O)N2CCOc3ccc(CN4CCC(Oc5cccnc5)CC4)cc3C2)n[nH]1,-9.89% (inactive),–
CCn1ccnc1C[C@@H]1COc2ccccc2O1,–,20 µM (active)
COc1cc(=O)n2c(c1C(=O)NC(C)c1ccco1)CCN(Cc1cc(C)cc(C)c1)CC2 (configuration not stated),8.46% (inactive),–
CC(C)c1ccc2c(c1)c(SC(C)(C)C)c(CC(C)(C)C(=O)O)n2Cc1ccc(Cl)cc1,–,inactive and 50.1 µM (active)
COCCn1c(=O)c(-c2ccc(OC)cc2)nc2cnc(Oc3cccc(Cl)c3)nc21,-28.7% (inactive),–
COC(=O)N1CCC2(CCCN(Cc3ccccc3OC)C2)CC1,-12.2% (inactive),–
CCOc1ccc2nc(N3CCCN(CCCn4cccn4)CC3)nc(C)c2c1,-5.1% (inactive),–
COCc1c(C(=O)NC2CCCCC2)cnn1-c1nccc(-c2ccccc2OC)n1,-15.1% (inactive),–
NCCC[C@H](N)CC(=O)N[C@H]1CNC(=O)[C@H]([C@H]2C[C@H](O)NC(N)=N2)NC(=O)/C(=C/NC(N)=O)NC(=O)[C@H](CO)NC(=O)[C@H](CO)NC1=O (β3hOrn-[Dap]SS[ΔAla(Z-3-ureido)][X12]; lactam 1-C),-5.63% (inactive),–
